The whole screen tested about 370,000 compounds, of which about 4,100 (1.1%) were called active. This is one part of a sample in which actives are shown more often than they occur. Values without a mark were called inactive.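 Rule for the calls: active = inhibition above the mean over all tested compounds plus 3 SD (cut at about 3.6% in these data); inactive = the rest.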
Test: DAX1 (NR0B1) inhibitors on StAR promoter, primary screen, cell-based, luminescence, SF-1 (NR5A1), full-length DAX-1 (AID 652010);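 note: 0% = DAX-1 cells with DMSO and 100% = cells lacking DAX-1 with DMSO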
Conditions: HEK293T StAR-luciferase reporter, SF-1/DAX-1 repression relief; at 6.8 µM; stronger effect = higher value

Q: With Cc1[nH]nc2c1C(c1ccc(Br)cc1)NC2=O (stereo unspecified) as the compound, how does the inhibition read?
A: Its inhibition is -0.04%.

Q: For CN(C)S(=O)(=O)c1ccc(C(=O)NCC2(N3CCOCC3)CCCCC2)cc1, which inhibition is on record?
A: The inhibition was 3.47%.

Q: Which inhibition does the source give for COc1ccc(C(CNC(=O)c2cc(S(=O)(=O)Nc3cccc(C)c3)ccc2C)N2CCCC2)cc1 (stereo unspecified) here?
A: Its inhibition is 4.48% (active).

Q: With Cc1ccc(-c2nc3ccc(Cl)cn3c2Cc2ccccc2)cc1 as the compound, how does the inhibition read?
A: The inhibition was 4.09% (active).

Q: For O=C(Nc1cccc(Cl)c1)OC1CC2CC1[C@H]1CCCCN1[C@H]2Cc1ccccc1 (stereo partly specified), which inhibition is on record?
A: Its inhibition is -0.06%.

Q: With C/C(=N\NC(=O)c1ccccc1F)c1ccccn1 as the compound, how does the inhibition read?
A: Its inhibition is 6.14% (active).

Q: For O=C(CCS(=O)(=O)c1ccccc1)Nc1ccc(Cl)c(Cl)c1, which inhibition is on record?
A: Its inhibition is -0.2%.

Q: For CCOC(=O)[C@]12CCCC3=C1N(CCC3)C(=O)[C@@H](CC(=O)N1CCSCC1)C2, which inhibition is on record?
A: Its inhibition is 0.52%.

Q: Which inhibition does the source give for CC(OC(=O)Cc1ccc(F)cc1)C(=O)N1CCc2ccccc21 (stereo unspecified) here?
A: The inhibition was 0.95%.

Q: Which inhibition does the source give for CC(=O)OCCN1CCCC12CCC(c1ccccc1)CC2 (stereo unspecified) here?
A: Its inhibition is -0.24%.

Q: For COc1ccc(S(=O)(=O)N(C)CC(=O)Nc2ccc3c(c2)OCCO3)cc1OC, which inhibition is on record?
A: Its inhibition is 0.16%.

Q: For Cc1cc(C)cc(NC(=O)N2CCC(N(C)CCC(C)C)CC2)c1, which inhibition is on record?
A: The inhibition was 1.03%.

Q: Which inhibition does the source give for O=C(CSc1nnc(-c2ccccc2)n1Cc1ccco1)Nc1ccccc1-c1ccccc1 here?
A: The inhibition was -1.32%.

Q: For CC(C)(C)n1nc2c(c1NC(=O)c1ccc(S(=O)(=O)N3CCCC3)cc1)CS(=O)C2 (stereo unspecified), which inhibition is on record?
A: Its inhibition is -0.67%.

Q: Which inhibition does the source give for COc1ccc(-c2ccc(CN3C(CC(C)C)C(=O)N(Cc4cn(CC5CCCCC5)nn4)CCS3(=O)=O)cc2)cc1 (stereo unspecified) here?
A: The inhibition was 2.67%.

Q: Which inhibition does the source give for Cc1cc(N)n2nc(-c3ccc(C(C)(C)C)cc3)cc2n1 here?
A: The inhibition was 5.95% (active).

Q: For CC[C@]12c3[nH]c4cc(CCC(=O)N(C)C)ccc4c3CCN1C(=O)[C@@H](CC(=O)NCCCN(C)C)C[C@@H]2C(=O)N1CCN(C(=O)c2ccco2)CC1, which inhibition is on record?
A: The inhibition was 3.91% (active).

Q: For CN1[C@H](Cc2ccccc2)COc2cccc(N3CCSCC3)c2S1(=O)=O, which inhibition is on record?
A: The inhibition was -1%.

Q: For CCOC(=O)/C=C/c1ccccc1O, which inhibition is on record?
A: Its inhibition is 0.4%.

Q: For O=C1CSC2=NCN(c3ccccc3)CN12, which inhibition is on record?
A: Its inhibition is -0.05%.

Q: With CC[C@@H](CCC(=O)N(c1ccccc1)c1ccccc1)C1CC1 as the compound, how does the inhibition read?
A: Its inhibition is -1.2%.

Q: With Cc1ccc(Cn2cc(CN3[C@@H](CC(C)C)COc4ccc(Cl)cc4S3(=O)=O)nn2)cc1 as the compound, how does the inhibition read?
A: Its inhibition is 0.88%.

Q: Which inhibition does the source give for COc1cc(/C=C/C(=O)Nc2ccc(OC)c(S(=O)(=O)N3CCOCC3)c2)ccc1OCC#N here?
A: Its inhibition is -2.07%.

Q: Which inhibition does the source give for Cc1ccc(NC(=O)Nc2cc(C)nn2-c2ccccc2)cc1 here?
A: The inhibition was -0.81%.

Q: With COc1cc(C2c3cc4c(cc3C(O)C3COC(=O)C23)OCO4)cc(OC)c1OC (stereo unspecified) as the compound, how does the inhibition read?
A: The inhibition was 7.49% (active).

Q: With COC(=O)C1=C(C)N(Cc2ccccc2C(F)(F)F)C(=NCC2CC2)NC1c1cccc(Cl)c1 (stereo unspecified) as the compound, how does the inhibition read?
A: The inhibition was 0.1%.

Q: With Cc1ccc(OCC(=O)Oc2ccccc2[N+](=O)[O-])cc1 as the compound, how does the inhibition read?
A: The inhibition was 0.05%.

Q: Which inhibition does the source give for CC(C)C(C)NC(=O)COc1ncnc2ccccc12 (stereo unspecified) here?
A: Its inhibition is -0.45%.

Q: For O=C(O)Cn1c(Cc2ccccc2)nc2ccccc21, which inhibition is on record?
A: The inhibition was 0.13%.

Q: Which inhibition does the source give for COCc1cc(N2CCN(C(=O)OC(C)(C)C)C[C@@H]2C)ccc1N1CCN(Cc2ccccc2)[C@H](C)C1 here?
A: Its inhibition is -0.7%.

Q: For Cc1cc(C)nc(NC(=O)/C=C/c2ccc(Cl)cc2)n1, which inhibition is on record?
A: The inhibition was 0.12%.

Q: With O=C(O)CC(Cc1ccccc1)C(=O)Nc1ccc([N+](=O)[O-])cc1 (stereo unspecified) as the compound, how does the inhibition read?
A: Its inhibition is -0.05%.

Q: Which inhibition does the source give for CCCNC(=O)C1CC(=O)N(c2ccc(OCc3ccccc3)cc2)C1 (stereo unspecified) here?
A: The inhibition was 5.35% (active).

Q: With CN(C(=O)CSc1nnc(Nc2ccccc2)s1)C1CCS(=O)(=O)C1 (stereo unspecified) as the compound, how does the inhibition read?
A: The inhibition was 0.34%.

Q: With O=C(Nc1nonc1-c1ccc(Cl)cc1)c1ccco1 as the compound, how does the inhibition read?
A: Its inhibition is -0.6%.

Q: For Cc1ccc(-n2c(SCC(=O)Nc3cccc4ccccc34)nnc2-c2ccco2)cc1, which inhibition is on record?
A: The inhibition was -1.09%.

Q: With COC(=O)[C@]12C[C@H](CC(=O)NCc3ccccc3)C(=O)N(CCC3=CCCCC3)C1=C[C@H](C(C)C)O[C@@H]2C1CC1 as the compound, how does the inhibition read?
A: Its inhibition is -1.17%.

Q: For COc1cccc(/C=C/C(=O)Nc2ccc3c(c2)OCCO3)c1, which inhibition is on record?
A: Its inhibition is 5.36% (active).

Q: For CC(C)CC(=O)NC(=S)NNC(=O)c1cccc([N+](=O)[O-])c1, which inhibition is on record?
A: Its inhibition is -0.72%.

Q: Which inhibition does the source give for COC(=O)c1cc(S(=O)(=O)N2CCN(c3ccccc3C)CC2)cn1C here?
A: Its inhibition is -1.02%.

Q: For COc1ccc(NCc2nnc(SCc3ccccc3)n2-c2ccc(OC)cc2)cc1, which inhibition is on record?
A: Its inhibition is 0.16%.

Q: With O=C(CCc1ccccc1)Nc1ccc(NC(=O)C2CCCCC2)nc1 as the compound, how does the inhibition read?
A: The inhibition was -0.14%.

Q: Which inhibition does the source give for COc1ccc(-c2cn3ccsc3n2)cc1 here?
A: The inhibition was 4.57% (active).

Q: Which inhibition does the source give for CCOC(=O)N1CCN(S(=O)(=O)c2ccc3c(c2)C(C)C(=O)N3)CC1 (stereo unspecified) here?
A: Its inhibition is 0.76%.

Q: Which inhibition does the source give for COC(=O)C1CN(CCc2ccccc2)CCS(=O)(=O)N1Cc1ccc(F)cc1 (stereo unspecified) here?
A: Its inhibition is -0.43%.

Q: For Cc1ccc(S(=O)(=O)NCCC(=O)Nc2cccc(S(N)(=O)=O)c2)cc1C, which inhibition is on record?
A: Its inhibition is 0.14%.

Q: For CC(Oc1ccccc1[N+](=O)[O-])C(=O)N/N=C/c1ccoc1 (stereo unspecified), which inhibition is on record?
A: The inhibition was 6.45% (active).

Q: For CCOC(=O)c1c(S(=O)(=O)Nc2ccc(CN3CCC(C)CC3)cc2)c(C)n(C)c1C, which inhibition is on record?
A: The inhibition was 5.11% (active).

Q: Which inhibition does the source give for COC[C@@H]1CCCN1c1ccc2c(c1)O[C@H](C)CCN(C1CC1)S2(=O)=O here?
A: The inhibition was -1.04%.

Q: For Clc1ccc(Cc2nnc(-c3cccs3)o2)cc1, which inhibition is on record?
A: The inhibition was -0.54%.

Q: For COC(=O)C1CN(CC(C)C)CCS(=O)(=O)N1Cc1ccc(C)cc1 (stereo unspecified), which inhibition is on record?
A: Its inhibition is -0.97%.

Q: For COC(=O)[C@]12C[C@H](CC(=O)NCCc3ccccc3OC)C(=O)N(Cc3ccccc3)C1=C[C@H](C(C)C)O[C@@H]2C1CC1, which inhibition is on record?
A: Its inhibition is 0.15%.

Q: For CC1CCN(C(=O)COC(=O)c2cc(=O)[nH]c3ccccc23)CC1, which inhibition is on record?
A: Its inhibition is 9.38% (active).

Q: For O=S1(=O)c2ccc(Br)cc2-n2nncc2CN1Cc1cccc(Cl)c1, which inhibition is on record?
A: Its inhibition is -0.73%.

Q: With COC(=O)c1ccc2nc(-c3ccccc3)c(Cc3ccc(OC)cc3C)n2c1 as the compound, how does the inhibition read?
A: The inhibition was 3.05%.

Q: Which inhibition does the source give for COc1ccc(-n2c(SCC(=O)Nc3ccc4cn[nH]c4c3)nnc2-c2cccnc2)cc1 here?
A: Its inhibition is 0.02%.

Reference: PubChem BioAssay AID652010 (The Scripps Research Institute Molecular Screening Center, 2013)
